Test results taken from PubChem BioAssay (Tox21).
Values joined by “and” are separate entries in the source; they are usually repeats but may differ in a detail not shown here. Equal values may be shown once. Results filed as inconclusive are left out. Active and inactive are the calls of the source. Unless noted, the call rests on the fitted dose curve; in most records, active means well fitted curve in the direction sought with a large enough effect in the repeat runs; inconclusive means weak or mixed curves; inactive means no such curve, though single readings can be large; an effect the other way counts as inactive or inconclusive.

Key:
[1] = molecular target: Thyrotropin receptor (Homo sapiens) (UniProt P16473); experiment: qHTS assay to identify small molecule antagonists of the thyroid stimulating hormone receptor (TSHR) signaling pathway (AID 1259385; calls by dose curve; further: nearly all actives have a fitted effect of over 20% in size)
Chain of Thyrotropin receptor (Homo sapiens) (P16473 whole entry, looked up): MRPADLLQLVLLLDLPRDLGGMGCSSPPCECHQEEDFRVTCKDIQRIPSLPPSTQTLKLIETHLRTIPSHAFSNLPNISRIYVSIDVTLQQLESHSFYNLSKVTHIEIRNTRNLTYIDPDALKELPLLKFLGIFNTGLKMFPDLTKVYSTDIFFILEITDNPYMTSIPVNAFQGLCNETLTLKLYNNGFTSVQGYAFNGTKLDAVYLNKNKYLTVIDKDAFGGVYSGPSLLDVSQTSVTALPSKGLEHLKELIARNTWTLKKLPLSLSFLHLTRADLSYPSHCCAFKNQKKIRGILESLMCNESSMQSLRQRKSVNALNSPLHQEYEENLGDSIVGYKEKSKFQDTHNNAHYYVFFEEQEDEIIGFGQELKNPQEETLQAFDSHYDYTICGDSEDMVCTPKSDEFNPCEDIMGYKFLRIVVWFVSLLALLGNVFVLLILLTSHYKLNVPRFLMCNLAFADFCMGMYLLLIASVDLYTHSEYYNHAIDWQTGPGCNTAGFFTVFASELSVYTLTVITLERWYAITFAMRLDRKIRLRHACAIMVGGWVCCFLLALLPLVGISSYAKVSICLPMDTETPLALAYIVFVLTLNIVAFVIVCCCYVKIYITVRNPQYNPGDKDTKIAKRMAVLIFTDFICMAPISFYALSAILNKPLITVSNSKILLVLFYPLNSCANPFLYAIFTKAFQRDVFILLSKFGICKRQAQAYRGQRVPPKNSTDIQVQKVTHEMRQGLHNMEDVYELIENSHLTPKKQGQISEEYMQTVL
Summary of the method: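 Antagonist mode: compound-treated TSHR-expressing HEK293 cells were stimulated with 1.5 ng/mL TSH (final) in presence of Ro20-1724 for 30 min at RT. HTRF cAMP detection after 1 h; each compound tested at 15 concentrations, triplicate.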

[2] = molecular target: Progesterone receptor (Homo sapiens) (UniProt P06401); experiment: qHTS assay to identify small molecule antagonists of the progesterone receptor (PR) signaling pathway (AID 1346795; active means well fitted inhibition curve with a large enough effect in the signal ratio in the repeat runs, not every such curve was filed as active; the % refers to the signal ratio; further: potency means the concentration at half of the fitted maximal effect)
Chain of Progesterone receptor (Homo sapiens) (P06401 whole entry, looked up): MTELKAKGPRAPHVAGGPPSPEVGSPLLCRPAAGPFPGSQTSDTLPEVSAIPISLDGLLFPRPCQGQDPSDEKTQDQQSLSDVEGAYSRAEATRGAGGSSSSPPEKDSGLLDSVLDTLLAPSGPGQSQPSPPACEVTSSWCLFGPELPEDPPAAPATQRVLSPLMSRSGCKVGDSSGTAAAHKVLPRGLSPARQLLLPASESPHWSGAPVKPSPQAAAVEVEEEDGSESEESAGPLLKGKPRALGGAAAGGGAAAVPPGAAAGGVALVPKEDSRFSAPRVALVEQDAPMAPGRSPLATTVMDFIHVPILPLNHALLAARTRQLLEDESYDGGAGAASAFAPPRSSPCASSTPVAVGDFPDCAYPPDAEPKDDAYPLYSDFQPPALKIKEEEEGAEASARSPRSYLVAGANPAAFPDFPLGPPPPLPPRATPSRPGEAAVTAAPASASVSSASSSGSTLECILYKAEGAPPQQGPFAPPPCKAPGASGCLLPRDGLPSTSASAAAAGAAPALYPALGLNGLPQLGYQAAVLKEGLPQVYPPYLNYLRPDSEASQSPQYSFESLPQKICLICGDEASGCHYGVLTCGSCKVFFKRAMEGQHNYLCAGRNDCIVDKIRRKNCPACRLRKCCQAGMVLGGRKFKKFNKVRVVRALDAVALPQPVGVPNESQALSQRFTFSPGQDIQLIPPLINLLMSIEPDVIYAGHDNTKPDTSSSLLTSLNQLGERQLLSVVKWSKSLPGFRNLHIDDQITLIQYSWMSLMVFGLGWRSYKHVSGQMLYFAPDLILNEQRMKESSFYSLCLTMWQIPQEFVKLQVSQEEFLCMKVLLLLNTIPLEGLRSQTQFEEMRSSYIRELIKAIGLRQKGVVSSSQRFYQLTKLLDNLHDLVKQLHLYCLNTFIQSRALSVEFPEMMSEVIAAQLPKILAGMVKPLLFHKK
Summary of the method: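 Fluorescence intensity measured 2 hr after adding beta-lactamase FRET substrate to PR-UAS-bla HEK293T cells that had been co-treated 16 hr with compound and 1 nM R5020 (final concentration) in 2% charcoal-stripped FBS.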

[3] = qHTS assay to identify small molecule agonists of the progesterone receptor (PR) signaling pathway - cell viability counter screen (AID 1346799; calls by dose curve; further: nearly all actives have a fitted effect of over 45% in size)
Summary of the method: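 In parallel with the beta-lactamase readout, cytotoxicity toward PR-UAS-bla HEK293T cells was measured by CellTiter-Glo luminescence following 16 hr compound incubation in 2% charcoal-stripped FBS medium.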

[4] = qHTS assay to identify small molecule antagonists of the TGF-beta/Smad signaling pathway - cell viability counter screen (AID 1346824); further: nearly all actives have a fitted effect of over 50% in size
Summary of the method: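 Cytotoxicity counter-screen run in the same wells as the beta-lactamase Smad reporter read: CellTiter-Glo luminescence after 30 min at room temperature. HEK 293T SBE-bla cells had 5 hr compound exposure at 37 C with TGF-beta1 (0.25 ng/mL stock).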

[5] = qHTS assay to identify small molecule agonists of the TGF-beta/Smad signaling pathway - cell viability counter screen (AID 1346829); further: top concentration of the series differs between compounds; nearly all actives have a fitted effect of over 45% in size
Summary of the method: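 Luminescence from CellTiter-Glo, read after a 30 min room-temperature incubation, gives cell viability of SBE-bla HEK 293T cells treated 5 hr with compounds at 37 C.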

[6] = qHTS assay to identify small molecule agonists of the TGF-beta/Smad signaling pathway (AID 1346859; active means well fitted activation curve with a large enough effect in the signal ratio in the repeat runs, not every such curve was filed as active; the % refers to the signal ratio; further: series mostly up to about 77 µM)
Summary of the method: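 After overnight seeding, SBE-bla HEK 293T cells are dosed with compounds in DMSO and kept 5 hr at 37 C, 5% CO2. LiveBLAzer-type FRET substrate is then applied for 2 hr at room temperature.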

[7] = molecular target: Progesterone receptor (Homo sapiens) (UniProt P06401); experiment: qHTS assay to identify small molecule agonists of the progesterone receptor (PR) signaling pathway (AID 1346784; calls by dose curve; further: nearly all actives have a fitted effect of over 30% in size)
Summary of the method: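 Fluorescence from LiveBLAzer B/G FRET substrate cleavage (2 hr, RT) reported PR activation in PR-UAS-bla HEK 293T cells treated 16 hr at 37C/5% CO2 with compounds; medium contained 2% charcoal-stripped FBS.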

[8] = qHTS assay to identify small molecule antagonists of the progesterone receptor (PR) signaling pathway - cell viability counter screen (AID 1346798); further: series mostly up to about 92 µM; nearly all actives have a fitted effect of over 50% in size
Summary of the method: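 CellTiter-Glo luminescence; PR-UAS-bla HEK293T, 3,000 cells/well; compound + R5020, 16 hr, 37C/5% CO2; 30 min RT before read.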

[9] = molecular target: Thyrotropin-releasing hormone receptor (Homo sapiens) (UniProt P34981); experiment: qHTS assay to identify small molecule antagonists of the thyrotropin-releasing hormone receptor (TRHR) signaling pathway (AID 1346877; active means well fitted inhibition curve with a large enough effect in the repeat runs, not every such curve was filed as active; further: series mostly up to about 51 µM)
Chain of Thyrotropin-releasing hormone receptor (Homo sapiens) (P34981 whole entry, looked up): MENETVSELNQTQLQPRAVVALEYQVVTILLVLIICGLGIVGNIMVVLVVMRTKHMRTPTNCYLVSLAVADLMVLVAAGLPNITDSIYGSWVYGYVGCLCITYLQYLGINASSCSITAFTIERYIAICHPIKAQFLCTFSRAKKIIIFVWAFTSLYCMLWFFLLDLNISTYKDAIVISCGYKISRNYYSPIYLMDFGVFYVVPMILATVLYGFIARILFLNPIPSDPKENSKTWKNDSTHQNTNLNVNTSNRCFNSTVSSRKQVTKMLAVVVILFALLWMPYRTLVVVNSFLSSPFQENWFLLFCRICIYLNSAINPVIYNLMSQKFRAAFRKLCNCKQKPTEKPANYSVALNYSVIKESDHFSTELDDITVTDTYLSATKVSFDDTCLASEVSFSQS
Summary of the method: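 Calcium signal in dye-loaded TRHR/HEK293 cells; compounds added 5 min before TRH (1 nM final); fluorescence monitored 3 min at 1 s steps.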
On the % scale 0 is the no-effect control and ±100 the full control effect.

CCN(CC)CCOCCOC(=O)C1(c2ccccc2)CCCC1
inactive: Potency [1] | Potency [2] | Potency [3] | Potency [4] | outcome [5] | outcome [6]

COC(=O)C1=C(C)NC(C)=C(C(=O)OC)C1c1ccccc1[N+](=O)[O-]
active: Potency [2] 23.7 µM
inactive: Potency [1] | Potency [7] | Potency [8] | Potency [3] | Potency [4] | outcome [5] | outcome [6] | outcome [9]

CC(=O)OCC(=O)[C@@]1(O)CCC2C3CCC4=CC(=O)CC[C@]4(C)C3[C@@H](O)C[C@@]21C (stereo not given in full)
inactive: Potency [1] | Potency [8] | Potency [3] | Potency [4] | outcome [5] | outcome [6]

Cc1ccc(=O)n(-c2ccccc2)c1
inactive: Potency [1] | Potency [7] | Potency [2] | Potency [8] | Potency [3] | Potency [4] | outcome [5] | outcome [6] | outcome [9]

c1ccc([C@H]2CN3CCSC3=N2)cc1
inactive: Potency [1] | Potency [7] | Potency [2] | Potency [8] | Potency [4] | outcome [5] | outcome [6] | outcome [9]

CO[C@]12C[C@@H](COC(=O)c3cncc(Br)c3)CN(C)[C@@H]1Cc1cn(C)c3cccc2c13
inactive: Potency [1] | Potency [2] | Potency [3] | Potency [4] | outcome [5] | outcome [6] | outcome [9]

O=c1n(CCO)c(=O)n(CCO)c(=O)n1CCO
inactive: Potency [1] | Potency [2] | Potency [3] | Potency [4] | outcome [5] | outcome [6] | outcome [9]

Cc1ccc(Cl)cc1Cl
inactive: Potency [1] | Potency [2] | Potency [8] | Potency [3] | Potency [4] | outcome [5] | outcome [6] | outcome [9]

Nc1ccc(S(=O)(=O)Nc2ccnn2-c2ccccc2)cc1
inactive: activity change, negative = inhibition [1] 0.942% [at 19 µM] | Potency [2] | Potency [8] | activity change, negative = cytotoxicity [3] -4.95% [at 19 µM] | viability change, negative = cytotoxic [4] 6.26% [at 15.8 µM] | activity change, negative = cytotoxicity [5] 13.7% [at 15.8 µM] | activation [6] -0.937% [at 15.8 µM] | activity, negative = inhibition [9] 2.52% [at 10.5 µM]

Nc1c2c(nc3ccccc13)CCCC2O (stereo not given)
inactive: Potency [1] | Potency [7] | Potency [2] | Potency [8] | Potency [3] | Potency [4] | outcome [5] | outcome [6] | outcome [9]

Nc1c[n+](N2CCOCC2)no1
inactive: Potency [1] | Potency [7] | Potency [2] | Potency [8] | Potency [3] | Potency [4] | outcome [5] | outcome [6] | outcome [9]

CC(C)(C)c1ccc(O)c(O)c1
inactive: Potency [1] | Potency [4] | outcome [5] | outcome [6] | outcome [9]
active: Potency [2] 50.2 µM and 44.5 µM

CCc1ccc(O)c(OC)c1
inactive: Potency [1] | Potency [7] | Potency [8] | Potency [3] | Potency [4] | outcome [5] | outcome [6] | outcome [9]

CC(C)NC(=O)NC(C)C
inactive: Potency [1] | Potency [7] | Potency [2] | Potency [8] | Potency [3] | Potency [4] | outcome [5] | outcome [6] | outcome [9]

CCOC(=O)C(=O)OCC
inactive: Potency [1] | Potency [7] | Potency [2] | Potency [8] | Potency [3] | Potency [4] | outcome [5] | outcome [6]

O=Cc1cccc([N+](=O)[O-])c1
inactive: Potency [1] | Potency [7] | Potency [2] | Potency [8] | Potency [4] | outcome [5] | outcome [6] | outcome [9]

Cc1cc2c(cc1S(N)(=O)=O)S(=O)(=O)CCC2
inactive: Potency [1] | Potency [7] | Potency [2] | Potency [8] | Potency [3] | Potency [4] | outcome [5] | outcome [6] | outcome [9]

CCOC(C)(C)C
inactive: Potency [1] | Potency [7] | Potency [2] | Potency [8] | Potency [3] | Potency [4] | outcome [5] | outcome [6] | outcome [9]

CCCCCCCCCCCCN(CCCCCCCCCCCC)CCCCCCCCCCCC
inactive: Potency [1] | Potency [7] | Potency [2] | Potency [8] | Potency [3] | Potency [4] | outcome [5] | outcome [6]

C=CCS(=O)(=O)O
inactive: Potency [1] | Potency [7] | Potency [8] | Potency [3] | Potency [4] | outcome [5] | outcome [6] | outcome [9]

ClC(Cl)(Br)Br
inactive: Potency [1] | Potency [2] | Potency [8] | Potency [3] | Potency [4] | outcome [5] | outcome [6]

O=C(O)Cc1ccc(CCNS(=O)(=O)c2ccc(Cl)cc2)cc1
inactive: Potency [1] | Potency [7] | Potency [2] | Potency [8] | Potency [3] | Potency [4] | outcome [5] | outcome [6] | outcome [9]
